Data reported in PubChem BioAssay AID447 (National Center for Advancing Translational Sciences (NCATS), 2006).
The campaign covered roughly 69,000 compounds. Fewer than 10 were called active. Not shown: some 100% with an inconclusive outcome. The rule behind the calls is not given here. This is one part of the list.

Target: UDP-N-acetylglucosamine--peptide N-acetylglucosaminyltransferase 110 kDa subunit (Homo sapiens) (UniProt O15294)
Experiment: O-Glc NAc Transferase (sOGT)
Conditions: sOGT fluorescence polarization UDP-GlcNAc probe displacement
Excerpt: NIH Molecular Libraries Screening Centers Network [MLSCN]
NIH Chemical Genomics Center [NCGC]
Suzanne Walker [Harvard Medical School]
OGT is the sole enzyme that mediates the attachment of O-GlcNAc groups to serine and threonine residues in the nucleus and cytoplasm of eukaryotic cells, and no specific inhibitors are known. This type of glycosylation is involved in signal transduction and plays a key role in many essential cellular processes. High O-GlcNAc levels have been correlated to insulin resistance and type 2 diabetes. In addition to elucidating the role of O-GlcNAc in cellular processes, inhibitors of OGT might be useful in studying and perhaps treating type 2 diabetes. Since HTS-amenable direct assay for OGT activity is currently unavailable, a simpler substrate-displacement screen was performed. The signal measured is based on the change in fluorescence polarization of a fluorescein-labeled UDP-GlcNAc upon displacement from its complex with OGT. Recombinant truncated version of the enzyme, sOGT, as well as labeled probe, were made available by Suzanne Walker and Benjamin Gross, Harvard Medical School.
NCGC Assay Protocol Summary:
20 mM phosphate buffer, pH 8.0, 0.01% Tween-20, 500 uM THP (Tris (hydroxypropyl) phosphine).
50 nM/1.5 uM sOGT /100 uM UDP in columns 3 and 4 as negative control (full inhibition of binding, 0 % activity).
50 nM probe/1.5 uM sOGT in columns 1, 2, 5-48. Titration of UDP control (from 40 mM, then 1:2) pin-transferred to column 2. Column 1 is neutral (100% activity).
Three uL of reagents were dispensed to 1536-well Greiner black plates. Compounds and controls (20 nL) were transferred via Kalypsys PinTool. The plates were incubated for 15 min at room temperature, and then read on ViewLux (Perkin-Elmer) High-throughput CCD imager using fluorescein polarization filter set and 45 seconds exposure time. During dispense, reagent bottles were kept submerged into 4 deg C water bath and all liquid lines were covered with aluminum foil to minimize probe and protein degradation.
Keywords: NIH Roadmap, MLSCN, MLI, MLSMR, sOGT, qHTS, NCGC

Sequence of UDP-N-acetylglucosamine--peptide N-acetylglucosaminyltransferase 110 kDa subunit (Homo sapiens) (O15294 whole entry, looked up): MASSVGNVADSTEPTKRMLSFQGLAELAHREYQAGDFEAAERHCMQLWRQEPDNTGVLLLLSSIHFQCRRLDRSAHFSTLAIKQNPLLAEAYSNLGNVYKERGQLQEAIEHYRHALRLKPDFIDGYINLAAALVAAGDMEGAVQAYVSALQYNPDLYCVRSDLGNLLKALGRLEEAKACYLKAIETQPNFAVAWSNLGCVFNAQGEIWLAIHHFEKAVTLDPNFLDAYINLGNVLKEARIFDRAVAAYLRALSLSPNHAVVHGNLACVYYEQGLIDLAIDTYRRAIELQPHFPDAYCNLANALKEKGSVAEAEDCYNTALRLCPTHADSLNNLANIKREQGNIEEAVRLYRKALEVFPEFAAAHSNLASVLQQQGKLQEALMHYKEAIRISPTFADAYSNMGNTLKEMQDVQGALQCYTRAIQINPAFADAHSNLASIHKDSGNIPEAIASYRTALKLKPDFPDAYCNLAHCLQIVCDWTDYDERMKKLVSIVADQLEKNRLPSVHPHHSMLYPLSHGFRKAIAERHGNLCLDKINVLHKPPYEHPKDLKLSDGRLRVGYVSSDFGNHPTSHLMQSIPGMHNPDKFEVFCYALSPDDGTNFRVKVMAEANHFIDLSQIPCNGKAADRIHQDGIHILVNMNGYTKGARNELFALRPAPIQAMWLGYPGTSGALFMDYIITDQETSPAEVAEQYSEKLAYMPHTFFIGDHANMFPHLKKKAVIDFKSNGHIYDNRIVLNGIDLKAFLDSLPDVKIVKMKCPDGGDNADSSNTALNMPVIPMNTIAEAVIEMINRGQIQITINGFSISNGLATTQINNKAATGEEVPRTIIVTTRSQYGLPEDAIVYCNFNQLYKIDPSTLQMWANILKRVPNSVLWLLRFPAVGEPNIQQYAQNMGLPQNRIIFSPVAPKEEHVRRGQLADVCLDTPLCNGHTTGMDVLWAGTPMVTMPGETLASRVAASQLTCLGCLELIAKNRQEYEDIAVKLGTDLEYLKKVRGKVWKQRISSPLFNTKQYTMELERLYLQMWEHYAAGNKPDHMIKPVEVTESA

Potency, active:
CCCn1c(=O)c(C)cn2nc(N)nc12 31.1 µM
O=C(O)C1=CC(=C(c2ccc(O)c(C(=O)O)c2)c2ccc(O)c(C(=O)O)c2)C=CC1=O 21.8 µM
CCCCCCCCCCCCC/C=C\[C@@H](O)[C@H](CO)NC(C)=O 25.2 µM
Nc1c(S(=O)(=O)O)cc(Nc2ccc(Nc3nc(Cl)nc(Nc4ccc(S(=O)(=O)O)cc4)n3)c(S(=O)(=O)O)c2)c2c1C(=O)c1ccccc1C2=O 22.3 µM
Cc1cc(-c2ccc(N=Nc3ccc4c(S(=O)(=O)O)cc(S(=O)(=O)O)c(N)c4c3O)c(C)c2)ccc1N=Nc1ccc2c(S(=O)(=O)O)cc(S(=O)(=O)O)c(N)c2c1O 43.7 µM
